# Measurements published in PubChem BioAssay AID686978 (National Center for Advancing Translational Sciences (NCATS), 2013).
# Values joined by “and” are separate entries in the source; they are usually repeats but may differ in a detail not shown here. Equal entries are not always repeated. In all, about 420,000 compounds went through this assay and about 64,000 (15%) were called active. Not shown: some 27% with an inconclusive outcome. Calls come from the whole dose curve; as a rule, active = well fitted inhibition curve with a large enough effect; inconclusive = small, poorly fitted or top-dose-only effect; inactive = flat fitted curve, though single readings scatter. These entries were drawn from the full list.
# Assay: qHTS for Inhibitors of human tyrosyl-DNA phosphodiesterase 1 (TDP1): qHTS in cells in absence of CPT; note: nearly all actives have a fitted effect of over 55% in size
# Settings: DT40 Tdp1-/- hTDP1 cells, no CPT, ATP luminescence, 48 h; activity change, negative = growth inhibition: at 46.2 µM (top of the series)
# How it was run: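 Chicken DT40 Tdp1-/- cells stably complemented with human TDP1 were seeded at 400 cells/well with DMSO in place of 20 nM camptothecin. After compound pinning, cells grew at least 48 hr at 37 °C; viability read by CellTiter-Glo luminescence.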
# % is set by controls: 0 for no effect and ±100 for the full control effect; potency is the fitted concentration of half-maximal effect.
Structure (SMILES),"activity change, negative = growth inhibition",Potency
COc1ccc(COCCN2CCN(S(=O)(=O)c3ccccc3)CCC2=O)cc1,5.39% (inactive),
CC1=C(C(=O)OC(C)(C)C)C(c2ccc(Br)cc2)NC(=O)N1CCCC(=O)O (configuration not stated),-1.02% (inactive),
Cc1ccc(C(=O)N/C(=C/c2cccs2)C(=O)N2CCCCC2)cc1,-18.2% (inactive),
CN(C)c1ccnc(Nc2ccc(F)cc2)c1C#N,-0.174% (inactive),
COc1ccccc1N1CCN(CC(=O)NCCc2ccc(S(N)(=O)=O)cc2)CC1,-1.08% (inactive),
CCOCCCN1C(=O)C2C(C(=O)Nc3ccc(OCC)cc3)C3C=CC2(O3)C1C(=O)NC1CCCCC1 (configuration not stated),-14.8% (inactive),
O=C(Nc1ccccc1F)c1ccc(S(=O)(=O)N2CCCCCC2)cc1,-23% (inactive),
CC1(C)OC(=O)C2=C(C[C@@H](C3CC3)O[C@H]2c2ccc(Cl)cc2)O1,-11.7% (inactive),
CCCCNc1c(-c2cccc(Sc3ccc(OC)cc3)c2)nc2ccccn12,,20.6 µM (active)
Cc1ccc(OCc2cc(C(=O)N(C)CCc3ccccc3)no2)cc1C,-19% (inactive),
Cc1cccc(-n2c(SCC(=O)Nc3cccc(S(=O)(=O)NC4=NCCCCC4)c3)nc3ccccc3c2=O)c1C,,16.4 µM (active)
CC(=O)c1ccc(NC(=O)c2cc(-c3cccs3)on2)cc1,-22.4% (inactive),
O=C(O)c1cc(S(=O)(=O)Nc2ccc3cn[nH]c3c2)ccc1Br,7.47% (inactive),
O=c1[nH]c2ccccc2n2c(-c3ccccc3)nnc12,,18.4 µM (active) and 11.2 µM (active)
CC(NC(=O)CC1SC(N)=NC1=O)c1ccccc1 (configuration not stated),22.5% (inactive),
C/C(=N\NC(=O)Cc1ccc(Br)cc1)c1cccnc1,6% (inactive),
OCC[C@H]1C[C@H](O)[C@@H](O)[C@]2(CCCCO2)O1,-6.13% (inactive),
COc1ccc(N(CC(=O)N2CCOCC2)S(=O)(=O)c2ccccc2)cc1Cl,-12.2% (inactive),
Cc1ccc(CCN2CC(C(=O)O)CC2=O)cc1 (configuration not stated),0.404% (inactive),
CC(C)(C)NC(=O)CSc1nnc(NC(=O)CCc2ccccc2)s1,-17.3% (inactive),
O=C(CN1C(=O)NC2(CCCCCC2)C1=O)NCc1ccc(F)cc1,3.82% (inactive),
CC(C)Sc1ncnc2c1cnn2-c1ccccc1,-28.2% (inactive),
O=C(Nc1ccccc1N1CCOCC1)c1ccncc1,-5.12% (inactive),

Structure (SMILES),"activity change, negative = growth inhibition",Potency
C=CCNC(=S)N/N=C/c1ccc(OCc2ccccc2)cc1,0.63% (inactive),
COc1ccc(-c2nc(CN3CCN(c4ncccn4)CC3)c(C)o2)cc1C,,20.6 µM (active)
CCCc1ccc(C(O)c2ncc(-c3cccc(OC)c3)[nH]2)cc1 (configuration not stated),,20.6 µM (active)
Cc1cc(C)cc(NC(=O)NCc2ccccn2)c1,19.2% (inactive),
Cc1cccc(-n2c(=O)c3c(c4cc(C)ccc4n3C)n(CC(=O)Nc3ccccc3Cl)c2=O)c1,-9.55% (inactive),
CC(/C=C/c1ccco1)=N/NC(=O)C1COc2ccccc2O1 (configuration not stated),,16.4 µM (active)
O=S1(=O)CSCS(=O)(=O)C1,-12.9% (inactive),
Cc1ccc(S(=O)(=O)N2CCc3cc(C(=O)Nc4ccc(Cl)cc4C)ccc32)cc1,-2.76% (inactive),
CCCCCn1nnnc1-c1nc2cc3ccccc3cc2[nH]c1=O,,2.59 µM (active)
Cc1nn2cc(-c3ccc(Cl)cc3)cnc2c1Br,-22.4% (inactive),
CC(NC(=O)COc1cccnc1[N+](=O)[O-])c1ccc(Cl)cc1Cl (configuration not stated),-2.29% (inactive),
CCCC(=O)Nc1ccc2c(c1)nc(CCNC(=O)c1ccco1)n2C,-9.29% (inactive),
CCOC(=O)N1CCN(C(=O)COC(=O)c2cccc(S(C)(=O)=O)c2)CC1,-11.6% (inactive),
COc1cc(C(c2c(NC(=O)c3ccco3)sc(C)c2C)N2CCOCC2)cc(OC)c1OC (configuration not stated),,29.1 µM (active)
O=C1OC(C(O)CO)C(O)=C1O (configuration not stated),-6.15% (inactive),
Cc1ccc(C(=O)N/N=C\c2cc(Br)c(Br)o2)cn1,,16.4 µM (active)
CC(C)n1c(C(O)c2ccccc2)nc2ccccc21 (configuration not stated),-4.93% (inactive),
COc1cc(NS(=O)(=O)c2ccc(N/C=C(\C=O)c3nc4cc(Cl)ccc4o3)cc2)nc(OC)n1,-5.39% (inactive),
CCCN1C(=O)C(NC(C)=O)c2cc(OC)ccc21 (configuration not stated),,18.4 µM (active)
COc1cc(CC(=O)Nc2nc(-c3ccc(F)c(F)c3)cs2)cc(OC)c1OC,,5.8 µM (active)
Nc1ncnc2c1ncn2[C@@H]1O[C@H](CNC(=O)[C@H](N)Cc2cccnc2)[C@@H](O)[C@H]1O,14.7% (inactive),
COc1ccc(C(CNC(=O)COc2ccc([N+](=O)[O-])cc2)N2CCCCC2)cc1 (configuration not stated),-1.85% (inactive),
CCOC(=O)C(Cc1ccccc1)NC(=O)CCc1c(C)nc2c(c(C)nn2-c2ccc(C)c(C)c2)c1C (configuration not stated),-25.1% (inactive),

Structure (SMILES),"activity change, negative = growth inhibition",Potency
COc1ccc(-n2c(C)csc2=S)cc1,-9.93% (inactive),
Cc1c(CCC(=O)O)c(=O)oc2cc3occ(-c4ccccc4)c3cc12,-4.43% (inactive),
CC(C)OCCCNC(=O)CNC(=O)c1cccs1,-7.96% (inactive),
CC(C)(C)NC(=O)CSc1nc(-c2ccc(F)cc2)cc(C(F)(F)F)n1,,18.4 µM (active)
COc1cccc(N2CC(NS(=O)(=O)c3cccs3)CC2=O)c1 (configuration not stated),-5.55% (inactive),
O=C(c1ccccc1)c1cccn1CC(=O)N1CCN(c2ccc(F)cc2)CC1,-25.7% (inactive),
CCCc1cc(=O)n2[nH]c(SCc3ccccc3)nc2n1,-7.3% (inactive),
NC(=O)CSc1nnc(-c2cccc(S(=O)(=O)N3CCOCC3)c2)o1,-10.2% (inactive),
COc1ccc(N2CCN(S(=O)(=O)c3ccc4c(c3)N(C(C)=O)CCO4)CC2)cc1,-8.63% (inactive),
CC1=NNC(=O)C1CCC(=O)N/N=C\c1cccc(Cl)c1 (configuration not stated),6.28% (inactive),
O=C(C1CCCN1S(=O)(=O)c1ccc(Br)cc1)N1CCOCC1 (configuration not stated),5.59% (inactive),
N#Cc1c(-c2cccs2)nc(SCC(=O)c2ccc(Br)cc2)[nH]c1=O,-1.86% (inactive),
COc1cccc(OC)c1C(=O)N1CCN(Cc2cccnc2)CC1,-17.6% (inactive),
Cc1cccc(NC(=O)c2ccc(OCC(=O)NCc3ccccc3)cc2)c1C,-22.1% (inactive),
O=C(CNC(=O)Cc1ccccc1)N=Nc1c(O)[nH]c2ccc(Br)cc12,-29.5% (inactive),
COC(=O)[C@@H]1CC(O)CN1C(=O)C12CC3CC(CC(C3)C1)C2 (some centres not stated),-4.84% (inactive),
CC(C)Cc1cc(C(=O)NCCc2ccccc2)no1,-11.1% (inactive),
CC1CCCCN1Cc1c(O)ccc2c(=O)c(-c3cccc(Cl)c3)c(C(F)(F)F)oc12 (configuration not stated),-9.1% (inactive),
COc1ccc(NC(=O)NC(C)c2c(-n3cccc3)sc(C)c2C)cc1OC (configuration not stated),,16.4 µM (active)
CC(=O)c1cc(C#N)c(SCC(=O)C(C)(C)C)nc1C,,3.16 µM (active)
CC(=O)c1ccc(-c2nnc(CCC(=O)N(C)Cc3cnc4ccccn34)o2)s1,-11.2% (inactive),
